# Numbering of substitutions follows the chain as printed.
# Tests used:
# Assay in all cases: yeast three-hybrid, YBZ-1, SC-Leu-His + 0.5 mM 3-AT, 4 days
# Details in all cases: tags: N-Gal4 AD-HA kept; label: inside an RPR1-promoter hybrid RNA with tandem MS2 sites; ssRNA
# PUM1 PUF domain R4-SPV = PUM1 PUF domain R4-SPV (Homo sapiens, UniProt Q14671 828-1176, N971S;H972P;Q975V)
# Procedure, shortened: (§1)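 Sequencing with Illumina followed PCR amplification of the repeat regions from transformants grown four days on SC-Leu (input) or SC-Leu-His + 0.5 mM 3-AT (selection). The transformants were strain YBZ-1 with a LexA–MS2 coat fusion and a HIS3 reporter, carrying Pumilio-1 PUF domain libraries and matching RNA elements. The interaction score is the log change in variant frequency from input to selection, computed in log2 with a pseudocount of 1 for absent variants.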
# PUM1 PUF domain R4-ARM = PUM1 PUF domain R4-ARM (Homo sapiens, UniProt Q14671 828-1176, N971A;H972R;Q975M)
# Procedure, shortened: as §1
# PUM1 PUF domain R3-EYE = PUM1 PUF domain R3-EYE (Homo sapiens, UniProt Q14671 828-1176, C935E;R936Y;Q939E)
# Procedure, shortened: as §1
# PUM1 PUF domain R3-CRD = PUM1 PUF domain R3-CRD (Homo sapiens, UniProt Q14671 828-1176, Q939D)
# Procedure, shortened: as §1
# PUM1 PUF domain R7-RRS = PUM1 PUF domain R7-RRS (Homo sapiens, UniProt Q14671 828-1176, S1079R;N1080R;E1083S)
# Procedure, shortened: as §1
# PUM1 PUF domain R7-AVK = PUM1 PUF domain R7-AVK (Homo sapiens, UniProt Q14671 828-1176, S1079A;N1080V;E1083K)
# Procedure, shortened: as §1
# PUM1 PUF domain R1-RTR = PUM1 PUF domain R1-RTR (Homo sapiens, UniProt Q14671 828-1176, S863R;R864T;Q867R)
# Procedure, shortened: as §1
# PUM1 PUF domain R3-TYW = PUM1 PUF domain R3-TYW (Homo sapiens, UniProt Q14671 828-1176, C935T;R936Y;Q939W)
# Procedure, shortened: as §1
# PUM1 PUF domain R5-RYR = PUM1 PUF domain R5-RYR (Homo sapiens, UniProt Q14671 828-1176, C1007R;R1008Y;Q1011R)
# Procedure, shortened: as §1
# PUM1 PUF domain R6-RWK = target: T1, PUM1 PUF domain R6-RWK (Homo sapiens, UniProt Q14671 828-1176, N1043R;Y1044W;Q1047K)
# T1 sequence: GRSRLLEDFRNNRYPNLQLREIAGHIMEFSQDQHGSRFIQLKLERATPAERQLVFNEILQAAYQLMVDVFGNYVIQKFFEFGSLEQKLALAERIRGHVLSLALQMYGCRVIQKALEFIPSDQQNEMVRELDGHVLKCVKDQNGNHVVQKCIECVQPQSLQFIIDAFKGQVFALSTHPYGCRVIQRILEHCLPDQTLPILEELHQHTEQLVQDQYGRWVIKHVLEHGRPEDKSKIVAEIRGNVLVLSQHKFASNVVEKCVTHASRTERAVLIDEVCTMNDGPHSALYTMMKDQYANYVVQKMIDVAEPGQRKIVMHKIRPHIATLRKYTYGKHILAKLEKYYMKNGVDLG
# Procedure, shortened: as §1
# PUM1 PUF domain R5-KYV = PUM1 PUF domain R5-KYV (Homo sapiens, UniProt Q14671 828-1176, C1007K;R1008Y;Q1011V)
# Procedure, shortened: as §1
# PUM1 PUF domain R8-IWR = PUM1 PUF domain R8-IWR (Homo sapiens, UniProt Q14671 828-1176, N1122I;Y1123W;Q1126R)
# Procedure, shortened: as §1
# PUM1 PUF domain R4-PTC = PUM1 PUF domain R4-PTC (Homo sapiens, UniProt Q14671 828-1176, N971P;H972T;Q975C)
# Procedure, shortened: as §1
# PUM1 PUF domain R4-SNY = PUM1 PUF domain R4-SNY (Homo sapiens, UniProt Q14671 828-1176, N971S;H972N;Q975Y)
# Procedure, shortened: as §1
# PUM1 PUF domain R6-YRS = target: T2, PUM1 PUF domain R6-YRS (Homo sapiens, UniProt Q14671 828-1176, N1043Y;Y1044R;Q1047S)
# T2 sequence: T1 sequence with R216Y, W217R, K220S
# Procedure, shortened: as §1
sequence,measurement,setting,value
GGCUAGAACUAGUGGAUCCCCCGGCGCCCGGCGGCUCGAGCCCGGGUAAGUGUAUAUAGUCUGCAUGCCGCCGGGCGCCAUGCCUGCAGGUCGACUCUAGAAAACAUG,binding signal,PUM1 PUF domain R4-SPV,3.71 log2 enrichment (interaction score)
same,binding signal,PUM1 PUF domain R4-ARM,1.47 log2 enrichment (interaction score)
GGCUAGAACUAGUGGAUCCCCCGGCGCCCGGCGGCUCGAGCCCGGGUAAGUGUAAUUAGUCUGCAUGCCGCCGGGCGCCAUGCCUGCAGGUCGACUCUAGAAAACAUG,binding signal,PUM1 PUF domain R3-EYE,5.03 log2 enrichment (interaction score)
same,binding signal,PUM1 PUF domain R3-CRD,1.14 log2 enrichment (interaction score)
GGCUAGAACUAGUGGAUCCCCCGGCGCCCGGCGGCUCGAGCCCGGGUAAGUUUAAAUAGUCUGCAUGCCGCCGGGCGCCAUGCCUGCAGGUCGACUCUAGAAAACAUG,binding signal,PUM1 PUF domain R7-RRS,4.29 log2 enrichment (interaction score)
same,binding signal,PUM1 PUF domain R7-AVK,4.11 log2 enrichment (interaction score)
GGCUAGAACUAGUGGAUCCCCCGGCGCCCGGCGGCUCGAGCCCGGGUAAGUGUAAAUCGUCUGCAUGCCGCCGGGCGCCAUGCCUGCAGGUCGACUCUAGAAAACAUG,binding signal,PUM1 PUF domain R1-RTR,1.13 log2 enrichment (interaction score)
GGCUAGAACUAGUGGAUCCCCCGGCGCCCGGCGGCUCGAGCCCGGGUAAGUGUAAAUAGUCUGCAUGCCGCCGGGCGCCAUGCCUGCAGGUCGACUCUAGAAAACAUG,binding signal,PUM1 PUF domain R3-TYW,5.67 log2 enrichment (interaction score)
same,binding signal,PUM1 PUF domain R4-SPV,1.64 log2 enrichment (interaction score)
same,binding signal,PUM1 PUF domain R5-RYR,2.49 log2 enrichment (interaction score)
same,binding signal,PUM1 PUF domain R6-RWK,6.43 log2 enrichment (interaction score)
same,binding signal,PUM1 PUF domain R3-EYE,2.67 log2 enrichment (interaction score)
same,binding signal,PUM1 PUF domain R5-KYV,4.2 log2 enrichment (interaction score)
same,binding signal,PUM1 PUF domain R8-IWR,3.98 log2 enrichment (interaction score)
same,binding signal,PUM1 PUF domain R4-PTC,3.57 log2 enrichment (interaction score)
same,binding signal,PUM1 PUF domain R4-ARM,4.11 log2 enrichment (interaction score)
same,binding signal,PUM1 PUF domain R3-CRD,5 log2 enrichment (interaction score)
same,binding signal,PUM1 PUF domain R4-SNY,2.33 log2 enrichment (interaction score)
GGCUAGAACUAGUGGAUCCCCCGGCGCCCGGCGGCUCGAGCCCGGGUAAGUGAAAAUAGUCUGCAUGCCGCCGGGCGCCAUGCCUGCAGGUCGACUCUAGAAAACAUG,binding signal,PUM1 PUF domain R6-YRS,3.7 log2 enrichment (interaction score)

# From article PMC8384837, “Expanding the binding specificity for RNA recognition by a PUF domain”
